# In PubChem BioAssay (EPA / NIEHS):
# Activity calls are given as the source filed them. How the source made its calls: active means hit-call score of the fitted dose curve at least 0.9, where 1 is the maximum; inactive means score below 0.9.
# Experiment: Tanguay_ZF_120hpf_TCHR: Oregon State University Tanguay Lab 120 Hour Post-fertilization zebrafish Assay for Touch Responsive (AID 2284403)
# Description: Tanguay_ZF_120hpf is a whole embryo, multiplexed endpoint assay using zebrafish larvae exposed for 120 hours post fertilization on a 96-well plate.Tanguay_ZF_120hpf_TCHR is one of one assay component(s) measured or calculated from the Tanguay_ZF_120hpf assay. It is designed to make measurements of zebrafish development as detected with brightfield microscopy of developing zebrafish embryos.Data from the assay component Tanguay_ZF_120hpf_TCHR was analyzed into 1 assay endpoints. This assay endpoint, Tanguay_ZF_120hpf_TCHR, was analyzed in the positive analysis fitting direction relative to DMSO as the negative control and baseline of activity. Using a type of morphology reporter, gain-of-signal activity can be used to understand changes in developmentals as they relate to the whole embryo. To generalize the intended target to other relatable targets, this assay endpoint is annotated to the zebrafish development intended target family, where the subfamily is embryonic functional response.
# Zebrafish husbandry: Tropical 5D wild-type adult zebrafish were housed in at an approximate density of 1000 per 100 gallon tank at the Sinnhuber Aquatic Research Laboratory, Oregon State University, Corvallis, OR. Each tank was kept at standard laboratory conditions of 28C on a 14-h light/10-h dark photoperiod in fish water consisting of reverse osmosis water supplemented with a commercially available salt (Instant Ocean). Spawning funnels were placed into the tanks the night prior, and embryos were collected and staged. To increase bioavailability, the chorion was enzymatically removed using pronase (63.6mg/ml, >/= 3.5U/mg, Sigma-Aldrich: P5147) at 4 hours post fertilization (hpf) using a custom automated dechorionator.Chemical exposures: Six hpf dechorionated embryos were placed 1 embryo per well in a 96-well plate prefilled with 90 ul of EM using automated embryo placement systems (AEPS). Ten microliters of each row of dilution plate 2 was added to 2 exposure plates. The final DMSO concentration used was 0.64% (vol/vol). Thirty-two embryos were also exposed to 5uM trimethyltin chloride (positive control). Plates were sealed to prevent evaporation and foil covered to reduce light exposure and kept in a 28C incubator. Embryos were statically exposed until 120 hpf. At 24 hpf, embryos were assessed for photomotor response using a custom photomotor response analysis tool (PRAT) and for developmental toxicity endpoints (MO24: mortality at 24 hpf, DP: developmental progression, SM: spontaneous movement, and NC: notochord distortion). At 120 hpf, locomotor activity was measured using Viewpoint Zebralab and assessed for 13 endpoints. Zebrafish acquisition and analysis program (ZAAP), a custom program designed to inventory, acquire, and manage zebrafish data, was used to collect developmental endpoints as either present or absent (i.e., binary responses were recorded). If mortality occurred for an embryo (at either 24 or 120 hpf), the non-mortality endpoints were not measured.
row,SMILES,outcome
1,CO[Si](C)(CCC(F)(F)C(F)(F)C(F)(F)C(F)(F)C(F)(F)C(F)(F)F)OC,inactive
2,C=CC(=O)OCCC(F)(F)C(F)(F)C(F)(F)C(F)(F)F,inactive
3,NS(=O)(=O)C(F)(F)C(F)(F)C(F)(F)C(F)(F)C(F)(F)C(F)(F)F,inactive
4,NC(=O)C(F)(F)C(F)(F)C(F)(F)F,inactive
5,O=C(O)C(F)(F)C(F)(F)C(F)(F)OC(F)(F)F,inactive
6,NC(=O)C(F)(F)C(F)(F)C(F)(F)C(F)F,inactive
7,O=S(=O)(OCC(F)(F)F)C(F)(F)C(F)(F)C(F)(F)C(F)(F)F,inactive
8,C=CC(=O)OCC(F)(F)C(F)(F)C(F)(F)C(F)(F)C(F)(F)C(F)(F)C(F)(F)C(F)F,inactive
9,O=S(=O)(O)CCC(F)(F)C(F)(F)C(F)(F)C(F)(F)C(F)(F)C(F)(F)C(F)(F)C(F)(F)F,inactive
10,O=S(=O)(O)CCC(F)(F)C(F)(F)C(F)(F)C(F)(F)F,inactive
11,OCC(F)(F)C(F)(F)C(F)(F)C(F)(F)C(F)(F)C(F)(F)C(F)(F)C(F)(F)CO,inactive
12,O=C(O)C(F)(F)C(F)(F)C(F)(F)C(=O)O,inactive
13,CCN(CCO)S(=O)(=O)C(F)(F)C(F)(F)C(F)(F)C(F)(F)C(F)(F)C(F)(F)C(F)(F)C(F)(F)F,inactive
14,O=S(=O)(Cl)C(F)(F)C(F)(F)C(F)(F)C(F)(F)C(F)(F)C(F)(F)C(F)(F)C(F)(F)F,inactive
15,CNS(=O)(=O)C(F)(F)C(F)(F)C(F)(F)C(F)(F)C(F)(F)C(F)(F)C(F)(F)C(F)(F)F,inactive
16,OCCCCC(F)(F)C(F)(F)C(F)(F)C(F)(F)F,inactive
17,COC(F)(C(F)F)C(F)(F)F (configuration not stated),inactive
18,FC(F)(F)C(F)(F)C(F)(F)C(F)(F)C(F)(F)C(F)(F)CC[Si](Cl)(Cl)Cl,inactive
19,O=C(O)CCC(F)(F)C(F)(F)C(F)(F)C(F)(F)C(F)(F)C(F)(F)C(F)(F)F,inactive

row,SMILES,outcome
1,NC(=O)C(F)(F)C(F)(F)C(F)(F)C(F)(F)C(N)=O,inactive
2,CCOC(=O)CC(=O)C(F)(F)C(F)(F)F,inactive
3,C[Si](Cl)(Cl)CCC(F)(F)C(F)(F)C(F)(F)C(F)(F)C(F)(F)C(F)(F)F,inactive
4,OCC(O)CC(F)(F)C(F)(F)C(F)(F)C(F)(F)F (configuration not stated),inactive
5,OCC(F)(F)C(F)(F)C(F)(F)CO,inactive
6,OCC(F)(F)C(F)(F)C(F)(F)C(F)(F)C(F)(F)C(F)(F)CO,inactive
7,OCCCC(F)(F)C(F)(F)C(F)(F)C(F)(F)C(F)(F)C(F)(F)C(F)(F)C(F)(F)F,inactive
8,FC(F)(F)C(F)(F)C(F)(F)CC1CO1 (configuration not stated),inactive
9,OC(O)C(F)(F)C(F)(F)F,inactive
10,C=CC(=O)OCC(F)(F)C(F)(F)C(F)(F)COC(=O)C=C,inactive
11,NC(O)(C(F)(F)F)C(F)(F)F,inactive
12,OCC(O)CC(F)(F)C(F)(F)C(F)(F)C(F)(F)C(F)(F)C(F)(F)C(F)(F)C(F)(F)F (configuration not stated),inactive
13,CN(C(=O)C(F)(F)C(F)(F)C(F)(F)F)[Si](C)(C)C,inactive
14,NC(=O)C(F)(F)C(F)(F)C(F)(F)C(F)(F)C(F)(F)C(F)(F)C(F)(F)F,inactive
15,O=C(O)CCC(F)(F)C(F)(F)C(F)(F)F,inactive
16,FC(F)(F)C(F)(F)C(F)(F)C(F)(F)C(F)(F)C(F)(F)C(F)(F)CCI,inactive
17,O=C(O)C(F)(F)C(F)(F)C(F)(F)OC(F)(C(F)(F)F)C(F)(F)F,inactive
18,O=C(F)C1(F)C(F)(F)C(F)(F)C(F)(F)C(F)(F)C1(F)F,inactive
